Calls of active or inactive are those of the source. How the source made its calls: active means hit-call score of the fitted dose curve at least 0.9, where 1 is the maximum; inactive means score below 0.9.

The nature of this assay: ATG_ERE_CIS: Attagene CIS-FACTORIAL HepG2 Assay for Estrogen Response Element (ERE) (AID 2282940). The following applies: HepG2 ERE cis-reporter, Attagene RNA transcript; actives raise or lower the signal. On the procedure:
ATG_CIS is a cell-based, multiplexed-readout assay that uses HepG2, a human liver cell line, with measurements taken at 24 hours after chemical dosing in a 24-well plate.ATG_ERE_CIS is one of 52 assay component(s) measured or calculated from the ATG_CIS assay. It is designed to make measurements of mRNA induction, a form of inducible reporter, as detected with fluorescence intensity signals by Reverse transcription polymerase chain reaction (RT-PCR) and Capillary electrophoresis technology.Data from the assay component ATG_ERE_CIS was analyzed into 1 assay endpoint. This assay endpoint, ATG_ERE_CIS, was analyzed with bidirectional fitting relative to DMSO as the negative control and baseline of activity. Using a type of inducible reporter, measures of mRNA for gain or loss-of-signal activity can be used to understand the reporter gene at the transcription factor-level as they relate to the gene ESR1. Furthermore, this assay endpoint can be referred to as a primary readout, because this assay has produced multiple assay endpoints where this one serves a reporter gene function. To generalize the intended target to other relatable targets, this assay endpoint is annotated to the nuclear receptor intended target family, where the subfamily is steroidal.
Human liver HepG2 cells are transiently transfected with multiple reporter transcription units (MRTUs) in 6-well plates using FuGene 6 reagent (Roche; 3 ml FuGene/1 mg DNA). The MRTU constructs are regulated by a cis-regulating element (promoter). […] A major difference between the CIS and TRANS system is that in CIS activities of endogenous TFs are measured, whereas the TRANS assay evaluates changes in activities of exogenous, chimeric NR-Gal4 proteins. […] At the end of 24 hour incubation, total RNA was isolated using TriZol reagent (Invitrogen). The isolated RNA is then reverse-transcribed using oligo(dT) primer and Mo-MLV reverse transcriptase (Invitrogen) with DNAse I (Ambion) treatment for 30 min. The one-tenth of the produced cDNA was amplified by PCR using Taq DNA polymerase (Invitrogen) and two reporter sequence-specific primers. The PCR products were fluorescently labeled by primer extension with 6-arboxyfluorescein (6-FAM) 5'-labeled reporter sequence-specific primer (2 min at 95 C, 20 s at 68 C and 10 min at 72 C) and these products were digested with 5U of HpaI (New England Biolabs) for 2h at 37 C. The fragments were purified using Qiaquick PCR columns (Qiagen), analyzed on an ABI 3130xL genetic analyzer (Applied Biosystems) with peak positions identified by using a set of X-rhodamine (ROX)-labeled MapMarker1000 molecular weight standards (BioVentures). The raw capillary electrophoresis data was processed using Attagraph software (Attagene).
Consider `O=C(Nc1ccc2c(O)c(N=Nc3ccc(N=Nc4ccc(S(=O)(=O)O)cc4)cc3)c(S(=O)(=O)O)cc2c1)c1ccccc1`, for which the molecule was called inactive. The same measure, in the same setting: for `CC1(C)O[C@@H]2[C@@H](CO[C@@]3(COS(N)(=O)=O)OC(C)(C)O[C@@H]23)O1` the value was “inactive”; for `CN(C)c1ccncc1`, “inactive”. In the case of `O=[N+]([O-])c1cccc(Cl)c1`, the molecule was called inactive. On the same count and under the same terms, for `O=CN1CCOCC1` the value was “inactive”. Still for that read-out and setting: next, `CCCCCCCCCCCC(=O)OCC(O)CO` (stereo not given): “inactive”. On the same count and under the same terms, next, `CS(=O)(=O)OCCCCOS(C)(=O)=O`: “inactive”. Regarding `CN(c1nccc(=O)[nH]1)C1CCN(c2nc3ccccc3n2Cc2ccc(F)cc2)CC1`, the call was inactive. Same read-out and setting: for `CC(C)CCCCCCc1ccc(OCCOCCO)cc1` the value was “inactive”. By AC50 is commonly meant the concentration giving half of the maximal activity seen. As to `CCCC(=O)C(CC)Sc1ccoc1C` (stereo not given), the AC50 is 88.9 µM (active). Consider `O=C(O)c1cccnc1C(=O)O`, for which the call was inactive. Take `Brc1ccc(Br)c(Br)c1`: the molecule was classed as inactive. Consider `OCC(O)c1ccccc1` (stereo not given), for which the call was inactive. For `CC(C)(CO)[C@@H](O)C(=O)NCCC(=O)O`, the molecule was classed as inactive. Turning to `Cc1ncc([N+](=O)[O-])n1CCO`, the result was inactive. The same measure, in the same setting: next, `Nc1c(Cl)cc(Cl)cc1[N+](=O)[O-]`: “inactive”; `COC(=O)C=C(C)CCC=C(C)C`: “inactive”. Regarding `Nc1c(S(=O)(=O)O)cc(Br)c2c1C(=O)c1ccccc1C2=O`, the AC50 is 31.9 µM (active). For `CCN(CCN)c1cccc(C)c1`, the result was inactive. The same measure, in the same setting: next, `OC[C@H]1O[C@@H](Oc2ccc(O)cc2)[C@H](O)[C@@H](O)[C@@H]1O`: “inactive”; `CCC(=O)OCCOc1ccccc1`: “inactive”; `C[C@@H]1CCN(C(=O)[C@H](CCCN=C(N)N)NS(=O)(=O)c2cccc3c2NC[C@H](C)C3)[C@@H](C(=O)O)C1`: “inactive”. Still for that read-out and setting: for `CC(C)NCC(O)COc1ccc(CC(N)=O)cc1` (stereo not given) the value was “inactive”; for `Cc1[nH]c(=O)c(C#N)cc1-c1ccncc1`, “inactive”. Still for that read-out and setting: next, `CCCCC1(COC(=O)CCC(=O)O)C(=O)N(c2ccccc2)N(c2ccccc2)C1=O`: “inactive”.

Values taken from PubChem BioAssay (EPA / NIEHS).
